In PubChem BioAssay one finds inhibition data, which are given here for 51 compounds.

Several values for one entry are separate records, joined by “and”; a condition that tells them apart may be missing. Identical values can stand only once. A number with no mark means an inactive call. Activity calls are given as the source filed them. Cut-off read from the data, not from the text of the source, unless noted: active = inhibition above about 44%; inactive = the rest.

Assay [1] in a line: StAR promoter reporter inhibitors, counter-screen for LRH-1 inverse agonist project, cell-based, luminescence, high throughput (AID 651611; in the data active = inhibition above about 28%). Particulars: StAR promoter luciferase reporter counterscreen, at 3.6 µM, active compounds read high. For orientation: The purpose of a counterscreen is to sort out artefacts and off-target activity.
Assay [2] has as its target Nuclear receptor subfamily 5 group A member 2 (Homo sapiens) (UniProt O00482). Briefly: LRH-1 (NR5A2) inverse agonists, retest, confirmation, cell-based, luminescence (AID 651613; in the data active = inhibition above about 42%;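 note: HEK293T cells co-transfected with LRH-1 and StAR promoter luciferase reporter; 0% = vehicle wells and 100% = parental cells lacking receptor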). Particulars: cell-based LRH-1 luciferase reporter, inverse agonism; at 3.6 µM; active compounds read high. (Reporter assays use an easily measured gene product as a stand-in for the process of interest.)

The target of assay [3] is Steroidogenic factor 1 (Homo sapiens) (UniProt Q13285). Put plainly: SF1 (NR5A1) inverse agonists, counter-screen for LRH-1 inverse agonist project, cell-based, luminescence, high throughput (AID 651614).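 Note: cells cotransfected with StAR promoter reporter and SF1 expression vector; 0% = vehicle on cells with receptor and 100% = vehicle on cells lacking receptor.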 Particulars: cell-based SF1 luciferase reporter, at 3.6 µM, active compounds read high.
Assay [4] can be described thus: VP16 transactivation reporter inhibitors, counter-screen for LRH-1 inverse agonist project, cell-based, luminescence, high throughput (AID 651615; in the data active = inhibition above about 33%). Particulars: Gal4-VP16 luciferase reporter cells, at 3.6 µM, active compounds read high.

Nuclear receptor subfamily 5 group A member 2 (Homo sapiens), sequence (O00482 whole entry, looked up): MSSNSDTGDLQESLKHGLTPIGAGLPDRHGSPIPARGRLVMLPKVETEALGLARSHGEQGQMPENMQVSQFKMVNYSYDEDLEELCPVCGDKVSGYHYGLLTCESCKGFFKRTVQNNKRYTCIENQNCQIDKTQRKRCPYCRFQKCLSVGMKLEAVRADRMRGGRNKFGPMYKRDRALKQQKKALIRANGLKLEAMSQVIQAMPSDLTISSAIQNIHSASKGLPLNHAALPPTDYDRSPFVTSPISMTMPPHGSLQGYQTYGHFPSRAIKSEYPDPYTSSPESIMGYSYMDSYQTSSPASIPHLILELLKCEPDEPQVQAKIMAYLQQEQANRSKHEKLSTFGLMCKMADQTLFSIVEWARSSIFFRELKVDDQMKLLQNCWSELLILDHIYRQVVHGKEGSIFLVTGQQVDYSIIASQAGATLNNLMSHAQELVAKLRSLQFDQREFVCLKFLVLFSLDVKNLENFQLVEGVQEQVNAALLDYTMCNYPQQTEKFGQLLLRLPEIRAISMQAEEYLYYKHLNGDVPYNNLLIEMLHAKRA
Steroidogenic factor 1 (Homo sapiens), sequence (Q13285 whole entry, looked up, the tested form may be a part): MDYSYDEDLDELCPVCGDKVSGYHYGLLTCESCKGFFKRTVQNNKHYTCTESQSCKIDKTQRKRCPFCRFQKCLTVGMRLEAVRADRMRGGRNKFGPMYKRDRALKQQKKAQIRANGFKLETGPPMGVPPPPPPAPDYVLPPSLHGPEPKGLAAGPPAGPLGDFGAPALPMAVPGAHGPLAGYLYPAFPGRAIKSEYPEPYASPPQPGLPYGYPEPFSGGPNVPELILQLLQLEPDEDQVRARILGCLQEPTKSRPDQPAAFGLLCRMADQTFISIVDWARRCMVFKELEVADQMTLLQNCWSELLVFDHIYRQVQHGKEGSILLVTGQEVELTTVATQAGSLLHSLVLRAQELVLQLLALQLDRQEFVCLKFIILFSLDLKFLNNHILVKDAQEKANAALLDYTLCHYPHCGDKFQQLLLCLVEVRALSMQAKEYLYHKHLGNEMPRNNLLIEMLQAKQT

The term inhibition denotes the drop in the measured response relative to a control, in per cent. With `CCC(NC(=O)c1cc(COc2cc(C)c(Cl)c(C)c2)on1)c1ccncc1` (centres undefined), the inhibition in assay [1] was 0.99%; in assay [2], 52.5% (active); in assay [3] it was 50.9% (active); in assay [4] it was 8.52%.
In the same order, the values of `O=C(c1cc(COc2cccc3cnccc23)on1)N1CCCC(CCCO)C1` (centres undefined) are 35.4% (active), 66.4% (active), 70.5% (active) and 63.5% (active).
In the same order, the values of `Cc1ccc(Nc2nc(-c3cccnc3)nc3ccccc23)cc1` are 36.1% (active), 54.1% (active), 59.5% (active) and 14%.
`COc1ccc(-c2nc(C(N)=O)c3[nH]c(=O)n(-c4cccc(Cl)c4)c3n2)cc1OC`: the inhibition in assay [1] is 20.8%; in assay [2], 57.3% (active); in assay [3] it was 56.5% (active); in assay [4], -5.48%.
In the same order, the values of `CCS(=O)(=O)Nc1cccc(-c2ccc3nnc(-c4cccnc4)n3n2)c1` are 21.7%, 52.1% (active), 49.5% (active) and -31.6%.
In the same order, the values of `O=C(Nc1cccc(S(=O)(=O)N2CCCCC2)c1)c1ccc([N+](=O)[O-])o1` are 33.8% (active), 67.3% (active), 69.2% (active) and -4.21%.
Regarding `CCOc1ccc(CCNC(=O)COC(=O)CCc2cc(OC)c(OC)c(OC)c2)cc1OCC`, the inhibition in assay [1] was 2.32%; in assay [2], 50.1% (active); in assay [3] it was 47.2% (active); in assay [4] it was 2.92%.
In the same order, the values of `C/C(=N\Nc1nc(C)c(C)s1)c1ccc([N+](=O)[O-])cc1` are -12.6%, 49.1% (active), 47.8% (active) and -2.81%.
In the same order, the values of `COc1ccc(Nc2nc(NCCN3CCOCC3)nc(Nc3ccc(OC)cc3)n2)cc1` are -1.42%, 42.9% (active), 38.6% and 0.52%.
In the case of `O=C(COC(=O)C1CCCCC1)NCCc1ccccc1`, the inhibition is 3.93% in assay [1], 50.9% (active) in assay [2], 41.5% in assay [3] and -5.95% in assay [4].
In the same order, the values of `O=C(Nc1cccc(NC(=O)c2ccccc2Cl)c1)c1ccc([N+](=O)[O-])o1` are 33.1% (active), 58.8% (active), 66.8% (active) and -5.43%.
For the compound `COc1ccc(C2=Nn3c(nnc3-c3ccccc3OC)SC2)cc1OC1CCOC1` (centres undefined), the inhibition in assay [1] was 54.4% (active); in assay [2], 69.1% (active); in assay [3] it was 71.1% (active); in assay [4] it was 19.3%.
In the same order, the values of `Cc1c(C)c2ccc(OCC(=O)N3CC[C@@]4(O)CCCC[C@H]4C3)cc2oc1=O` are 14.5%, 39%, 25.6% and -3.1%.
In the same order, the values of `O=C(C(=Cc1ccccc1)CN1CCCCC1)c1ccccc1` are 36.4% (active), 66.8% (active), 75.1% (active) and 82.8% (active).
In the same order, the values of `CCCc1cc(=O)oc2c(C)c(OCC(=O)NCCN3CCOCC3)ccc12` are 6.59%, 43.8% (active), 46.3% (active) and -19.2%.
On to `CC(C)CC1(C)NC(=O)N(CC(=O)Nc2ccc3c(c2)OCCO3)C1=O` (centres undefined), for which the inhibition was 16.7% in assay [1], 54.2% (active) in assay [2], 53% (active) in assay [3] and 7.91% in assay [4].
In the same order, the values of `O=C(COC(=O)c1ccc[n+]([O-])c1)Nc1ccc([N+](=O)[O-])cc1Cl` are 17.6%, 59.4% (active), 56.2% (active) and 1.26%.
In the same order, the values of `O=C(N/N=C/c1ccc([N+](=O)[O-])s1)c1ccccc1Br` are 40.1% (active), 57.5% (active), 65.3% (active) and 14%.
In the same order, the values of `CCOc1ccc(CCNC(=O)COC(=O)c2nc(Cl)ccc2Cl)cc1OCC` are -2.83%, 39.2%, 28.2% and -0.88%.
On to `O=C(NC(NNc1ccc([N+](=O)[O-])cc1)(C(F)(F)F)C(F)(F)F)c1ccccc1Cl`, for which the inhibition in assay [1] was 7.51%; in assay [2] it was 18.4%; in assay [3], 34.1%; in assay [4], 5.04%.
In the same order, the values of `COc1ccc(C(=O)Nc2cnccn2)cc1[N+](=O)[O-]` are -2.94%, 35.3%, 26.4% and 4.88%.
Turning to `COC(=O)c1ccc(NC(=O)COc2cccc(-n3cnnn3)c2)cc1`, the inhibition in assay [1] is -5.38%; in assay [2] it was 41.3% (active); in assay [3], 32.5%; in assay [4], -9.98%.
In the same order, the values of `COc1cc(C(=O)Nc2ccccc2N2CCN(S(C)(=O)=O)CC2)cc(OC)c1OC` are 9.79%, 44.5% (active), 34% and -2.73%.
For `Cc1cc(NC(=O)c2ccc([N+](=O)[O-])o2)ccc1NC(=O)c1ccco1`, the inhibition in assay [1] was 1.92%; in assay [2] it was 50.6% (active); in assay [3], 55.5% (active); in assay [4] it was -13.8%.
In the same order, the values of `CC1(C(=O)NCc2ccc3c(c2)OCO3)CCN1C(=O)Cc1ccc(Cl)cc1Cl` (centres undefined) are 7.73%, 56.5% (active), 47% (active) and -2.52%.
In the same order, the values of `COc1cccc(-c2cc(NC=O)c3ncc(-c4ccc(C(C)=O)cc4)n3c2)c1` are 45.1% (active), 65.2% (active), 60.1% (active) and -11.4%.
As for `Cc1ccc(N2CC(C(=O)Nc3nc4ccc(S(C)(=O)=O)cc4s3)CC2=O)cc1` (centres undefined), the inhibition was 12.4% in assay [1], 52.6% (active) in assay [2], 48.4% (active) in assay [3] and -0.21% in assay [4].
In the same order, the values of `O=C(Nc1ccc(N2CCOCC2)c(Cl)c1)c1ccc([N+](=O)[O-])o1` are -80.2%, 9.33%, 35.9% and -84.8%.
Regarding `C[n+]1c2cc(N)ccc2cc2ccc(N)cc21`, the inhibition in assay [1] was 34.8% (active) and 28.5% (active); in assay [2], 109% (active) and 105% (active); in assay [3] it was 79.5% (active) and 66.7% (active); in assay [4], 95.3% (active) and 92.1% (active).
Turning to `Nc1ccc(C(=O)NN2C(=O)[C@H](Cl)C2c2ccc(Cl)cc2)cc1` (some centres undefined), the inhibition was 8.81% in assay [1], 43.1% (active) in assay [2], 52.1% (active) in assay [3] and -16.2% in assay [4].
For the compound `Cc1ccc(NC(=O)CN2C(=O)NC(C)(CC(C)C)C2=O)c(Br)c1` (centres undefined), the inhibition in assay [1] is 15.9%; in assay [2] it was 55.1% (active); in assay [3], 61.6% (active); in assay [4], -6.87%.
In the same order, the values of `COC(=O)CNC(=O)c1nn(-c2cccc(OC)c2)c(=O)c2ccccc12` are 25%, 35.9%, 37.3% and -0.96%.
In the same order, the values of `CCOc1ccc(CCNC(=O)COC(=O)Cc2c[nH]c3ccccc23)cc1OCC` are 9.43%, 56.5% (active), 56.3% (active) and -0.69%.
In the same order, the values of `Cc1ccc(C)c(-c2cc(C(=O)N/N=C/c3cccnc3)c3ccccc3n2)c1` are 9.19%, 51.1% (active), 44.9% (active) and 5.29%.
In the case of `Cc1cc(O)c(/C=N/Nc2cccc(Cl)c2)c(=O)o1`, the inhibition in assay [1] was -0.11%; in assay [2], 44.5% (active); in assay [3] it was 24.6%; in assay [4] it was 56% (active).
In the same order, the values of `CC(=O)CSc1nc(N)c(C#N)c(-c2cccs2)c1C#N` are 31.5% (active), 57.7% (active), 62.7% (active) and 35% (active).
In the same order, the values of `C/C(=N\NC(N)=S)c1ccc(-n2ccnc2)cc1` are 10.1%, 60.5% (active), 53.4% (active) and -13.1%.
With `CN(C)S(=O)(=O)c1cccc(C(=O)OCC(=O)Nc2ccc3c(c2)OCCO3)c1`, the inhibition in assay [1] is 17.9%; in assay [2] it was 51.5% (active); in assay [3], 52.3% (active); in assay [4], 10.7%.
For the compound `COC(=O)C1(C)Nc2ccccc2C(=O)N1c1ccccc1C` (centres undefined), the inhibition in assay [1] was 2.27%; in assay [2], 16%; in assay [3], 0.53%; in assay [4], 7.07%.
For the compound `CCc1cc(=O)oc2c(C)c(OCC(=O)NCCN3CCOCC3)ccc12`, the inhibition in assay [1] was -3.34%; in assay [2] it was 48.5% (active); in assay [3], 30.7%; in assay [4] it was -8.24%.
In the same order, the values of `Cc1sc(NC(=S)NC(=O)CCc2ccccc2)c(C(N)=O)c1C` are 54% (active), 35.5%, 38.1% and 11.8%.
In the same order, the values of `O=C(c1ccco1)N1CCN(C(=O)c2ccc(COc3ccc(Cl)cc3Cl)o2)CC1` are 5.02%, 49% (active), 46.2% (active) and -11.1%.
In the same order, the values of `CC1(C)Cc2c(sc3nc(SCC(=O)NCc4ccco4)n(-c4ccccc4)c(=O)c23)CS1` are 14%, 41.6% (active), 40.7% and 4.77%.
With `CCn1c(=O)[nH]c(=O)c2c(N)c(C(=O)c3cc(F)ccc3F)sc21`, the inhibition is 10.4% in assay [1], 59.5% (active) in assay [2], 54.2% (active) in assay [3] and 10.3% in assay [4].
In the same order, the values of `CCC1(C)OC(=O)N2CCc3c(C)[nH]c4c(C)ccc(c34)C21C` (centres undefined) are 8.96%, 41.6% (active), 44.9% (active) and 12.7%.
In the same order, the values of `COc1ccc(NC(=O)CN2C(=O)C(C)SC(C)C2=O)c(OC)c1` (centres undefined) are 4.55%, 44% (active), 49% (active) and 11.3%.
For the compound `CN(C)c1ccc(S(=O)(=O)N2CCCCC2)cc1NC(=O)CCNC(=O)c1ccc(Cl)cc1`, the inhibition is 6.54% in assay [1], 3.72% in assay [2], 1.24% in assay [3] and -0.3% in assay [4].
In the same order, the values of `CS(=O)(=O)N1CCN(c2ccccc2NC(=O)c2cc3ccccc3o2)CC1` are 26.4%, 47.5% (active), 33.7% and -6.66%.
In the same order, the values of `COc1cc(-c2cc(NC=O)c3ncc(-c4ccc(C(C)=O)cc4)n3c2)ccc1O` are 56.8% (active), 64.4% (active), 60.6% (active) and -49.1%.
For `CCN1C(=O)c2cccc3c(NC(=O)c4ccc(S(=O)(=O)N(C)C)cc4)ccc1c23`, the inhibition in assay [1] was 39% (active); in assay [2], 47.9% (active); in assay [3], 46.2% (active); in assay [4], -41.4%.
In the same order, the values of `CC(NC(=O)CCl)c1ccccc1Br` (centres undefined) are 23.9%, 60.2% (active), 57.4% (active) and -27.4%.
